# An excerpt weighted towards active compounds, which were near 12% of everything screened.
# HP1b binding inh: blocks HP1-beta chromodomain binding to methylated histone tails | AlphaScreen HP1-beta / biotin-H3K9me3 peptide binding | AID 540317 | hit rate 0.56% among 390,000 | Potency, µM (doses to about 114 µM), for the others: at the top dose activity change, negative = inhibition, most hits filed as inhibitors | P83916; also: nearly all actives have a fitted effect of over 70% in size
#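 AlphaScreen: HP1-beta (50 nM) preformed 30 min with biotin-H3(1-18)K9me3 peptide (50 nM) in PBS pH 7.4, 0.01% Tween-20. Compound added for 30 min at RT, then streptavidin donor/nickel chelate acceptor beads (10 ug/mL) for 30 min.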
# BAZ2B inh: BAZ2B (human) inhibition; Q9UIF8; AlphaScreen BAZ2B-H3K14Ac peptide displacement; Potency, µM (titrated, usually from 114 µM), without a hit: at the highest dose activity change, negative = inhibition, actives largely listed as inhibitors; hit rate 4.4% among 360,000; also: % is scaled to controls: 0 for no effect and ±100 for the full control effect; nearly all actives have a fitted effect of over 60% in size
#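 Inhibition is scored as reduced AlphaScreen emission. The BAZ2B/b-H3(5-23)K14Ac complex (50 nM each) in PBS pH 7.4, 0.01% Tween-20 meets compound (up to 110 uM) for 30 min at RT before bead addition.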
# G9a inh: blocks human histone lysine methyltransferase G9a. Q96KQ7. G9a H3K9 monomethylation, AlphaScreen, 2 h. Potency, µM (titrated, usually from 102 µM), without a hit: at the top dose activity, negative = inhibition, usual class: inhibitors. hit rate 8.8% among 350,000. AID 504332; also: % is scaled to controls: 0 for no effect and ±100 for the full control effect; nearly all actives have a fitted effect of over 75% in size
#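 G9a (20 nM) was preincubated 15 min with compound, then reacted 2 h at room temperature with 500 nM biotin-H3K9 peptide and 20 µM SAM. Monomethyl-H3K9 detected by AlphaScreen using anti-H3K9me1 antibody.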
# JMJD2A Tudor inh: blocks the human JMJD2A Tudor domain | AID 504339 | Potency, µM (titrated, usually from 114 µM), without a hit: top-dose activity change, negative = inhibition, hits mostly inhibitors | AlphaScreen JMJD2A-Tudor / H3K4me3 peptide binding | hit rate 4.4% among 390,000 | O75164; also: % is scaled to controls: 0 for no effect and ±100 for the full control effect; nearly all actives have a fitted effect of over 50% in size
# Target sequence (O75164 whole entry, looked up, the tested form may be a part): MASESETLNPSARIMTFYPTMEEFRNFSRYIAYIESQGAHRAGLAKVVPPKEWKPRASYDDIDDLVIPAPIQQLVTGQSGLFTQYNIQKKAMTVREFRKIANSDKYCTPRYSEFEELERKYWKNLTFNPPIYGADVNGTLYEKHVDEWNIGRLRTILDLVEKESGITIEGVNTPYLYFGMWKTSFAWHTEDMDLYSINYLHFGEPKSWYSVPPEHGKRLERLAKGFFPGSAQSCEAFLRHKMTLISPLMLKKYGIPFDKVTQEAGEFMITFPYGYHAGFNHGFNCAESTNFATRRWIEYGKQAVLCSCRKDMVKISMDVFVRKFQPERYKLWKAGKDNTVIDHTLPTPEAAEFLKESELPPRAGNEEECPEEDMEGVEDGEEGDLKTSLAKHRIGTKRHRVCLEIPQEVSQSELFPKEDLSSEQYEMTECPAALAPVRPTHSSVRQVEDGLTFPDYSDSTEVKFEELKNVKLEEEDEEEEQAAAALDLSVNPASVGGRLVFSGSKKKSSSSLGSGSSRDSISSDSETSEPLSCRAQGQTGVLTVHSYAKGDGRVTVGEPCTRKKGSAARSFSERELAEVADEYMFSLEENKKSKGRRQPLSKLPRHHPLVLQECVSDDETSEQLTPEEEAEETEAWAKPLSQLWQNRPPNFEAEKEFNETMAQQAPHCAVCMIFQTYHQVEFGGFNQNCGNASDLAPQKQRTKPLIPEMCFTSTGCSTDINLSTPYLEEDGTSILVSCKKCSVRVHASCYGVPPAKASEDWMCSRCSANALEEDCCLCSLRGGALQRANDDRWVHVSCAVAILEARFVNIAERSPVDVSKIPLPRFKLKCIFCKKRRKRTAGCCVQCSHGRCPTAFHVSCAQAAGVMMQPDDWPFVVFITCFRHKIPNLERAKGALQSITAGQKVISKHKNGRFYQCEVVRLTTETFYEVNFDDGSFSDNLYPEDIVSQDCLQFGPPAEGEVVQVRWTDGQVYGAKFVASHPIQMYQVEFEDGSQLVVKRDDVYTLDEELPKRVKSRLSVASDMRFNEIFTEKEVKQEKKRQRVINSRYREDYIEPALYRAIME
# Sfp PPTase inh: Sfp phosphopantetheinyl transferase inhibition. Biochemical Sfp PPTase activity, qHTS. hit rate 3.5% among 310,000. Potency, µM, inactives show largest response in the series, negative = inhibition, usual class: inhibitors. Q9F4F7. AID 1490;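 also: the enzyme is Sfp with the accession as filed and its product quenches rhodamine fluorescence; 0% = enzyme reaction without inhibitor and -100% = no enzyme wells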
#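 Fluorescence-quenching assay with 15 nM Sfp, 5 uM rhodamine-CoA and 12.5 uM BHQ-2-labelled ybbR peptide in pH 7.6 Hepes/MgCl2 buffer. Enzyme was pre-incubated with compound for 15 min at room temperature. Rate was taken from the 30-min fluorescence change (525/598 nm).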
# * = called active by the depositor; ? = inconclusive; . = not tested or not shown; ! = repeats disagree; [ ] = another dose, or the depositor's remark. Calls follow the shape of the dose curve; as a rule, active = well fitted curve in the direction sought with a large enough effect; inconclusive = small, poorly fitted or top-dose-only effect, or another doubt; inactive = no such curve, though single readings can be large; an effect the other way counts as inactive or inconclusive. Potency is read from the fitted curve at half-maximal effect.
SMILES,HP1b binding inh,BAZ2B inh,G9a inh,JMJD2A Tudor inh,Sfp PPTase inh
Cc1onc(-c2ccccc2)c1C(=O)Nc1sc2c(c1C(N)=O)CCC2,?,?,11.2µM*,-19.8%[57.1 µM],?
Cc1ccc2oc(-c3cccc(NC(=O)c4ccc(N5CCC(C)CC5)c([N+](=O)[O-])c4)c3)nc2c1,-3.4%,?,-47.6%[59 µM],-23.9%,.
CC1(C)CC2(CC(c3ccccc3F)c3ccc(O)c(O)c3O2)NC(=S)N1 (centres undefined),?,44.7µM*,.,39.8µM*,8.91µM*
N[C@@H](CSS(=O)(=O)O)C(=O)O,.,.,-30.7%[59 µM],.,44.7µM*
CCSc1nnc(-c2ccc(C)cc2)c2ccccc12,48.8%,16.4%,24.7%[59 µM],12.5%,-0.5%
O=C(Cn1c(=O)c2ccccc2n2nncc12)Nc1cccc(F)c1,33.7%,-5.4%,-4.3%[59 µM],-10.3%,.
Cc1csc(NC(=O)C2CCCC2)n1,48.2%,0.5%,39.8µM*,-16.2%,79.4µM*
COc1cc(-c2cc(OC)c(O)c(OC)c2)cc(OC)c1O,?,.,.,-30.3%,.
O=[N+]([O-])c1ccccc1OCCCN1CCc2ccccc2C1,34.2%,-35.4%,?,-19.9%,16.0%
Cc1ccc(N(CC(=O)Nc2cccc(Cl)c2C)S(=O)(=O)c2c(C)noc2C)cc1,35.0%,.,16.3%[59 µM],0.0%,.
CC(=O)Nc1ccc(-c2csc(N/N=C\c3ccncc3)n2)cc1,4.9%,-12.9%,8.91µM*,?,20µM*
CC(C)(C)CN1CCNC(=O)C1CC(=O)N1CCN(c2ccccc2)CC1 (centres undefined),27.9%,-20.0%,56.2µM*,-21.5%,-27.9%
CC1(C)OC(=O)C(=CNNc2c(Cl)cc(Cl)cc2Cl)C(=O)O1,25.9%,0.1%,.,-10.8%,-9.1%
Cc1nc(-c2c(C(=O)NNC(=O)Nc3c(C)cccc3C)noc2C)cs1,9.8%,0.4%,-5.2%,-7.3%,18.9%
Cn1c(=O)c2cc(NCc3ccccc3)nnc2n(C)c1=O,36.0%,-8.4%,14.1µM*,2.9%,?
CC(C)(CO)Nc1ccc([N+](=O)[O-])cc1[N+](=O)[O-],13.0%,3.6%[57.1 µM],-10.8%,-8.3%,23.1%
O=C(O)Cc1nc2nc3c(c(=O)n2[nH]1)CCCC3,6.9%,-2.5%,?,10µM*,-21.3%
CCN1/C(=C\c2ccc3cc(C)ccc3[n+]2CC)Sc2cc(C)c(C)cc21,?,.,20µM*,?,17.8µM*
C/C(CC(=O)Nc1ccc(N(C)C)cc1)=N\NC(=O)c1ccc(Cl)cc1Cl,10.1%,?,-8.7%[59 µM],?,4.2%
S=c1[nH]nc(CCc2ccc(Cl)cc2)o1,67.3%,-4.8%,7.08µM*,-13.9%,-6.3%
CCOC(=O)c1sc(NC(=O)CCCCl)nc1C,28.8%,5.7%,50.1µM*,4.3%,-26.0%
COc1ccccc1NC(NC(=O)c1ccccn1)C(Cl)(Cl)Cl (centres undefined),23.0%,-0.2%,-48.8%[59 µM],-6.3%,-0.9%
O=C(COc1ccccc1)NCC(c1ccco1)N1CCN(c2ccccc2)CC1 (centres undefined),-9.1%,-37.2%,44.7µM*,?,.
COc1ccc2[nH]cc(CCNc3nc(-c4ccc(N(C)C)cc4)nc4ccccc34)c2c1,.,.,-2.4%[0.501 µM],.,17.8µM*
COc1ccc(NS(=O)(=O)c2cnc(N)nc2)cc1Cl,30.9%[57 µM],-2.6%,-31.4%[59 µM],50.1µM*,.
SMILES,HP1b binding inh,BAZ2B inh,G9a inh,JMJD2A Tudor inh,Sfp PPTase inh
CCN(CC)c1ccc(NC(=O)CN(C)S(=O)(=O)c2cccc3nsnc23)c(C)c1,?,.,17.8µM*,?,.
COc1ccc(-c2nc(CN3CCC(C(=O)NC4CCN(Cc5ccccc5)CC4)CC3)c(C)o2)cc1OC,23.6%,-13.6%[57.1 µM],-10.2%,-13.2%,1.4%
N#Cc1cccc(-c2nc3cnc(Oc4cccc(Cl)c4)nc3n(C3CC3)c2=O)c1,.,.,-2.1%[0.501 µM],.,6.7%
O=C(CCCCn1c(=S)[nH]c2ccsc2c1=O)NCc1ccc2c(c1)OCO2,17.1%,?,10µM*,-33.1%,-13.6%
CC(=O)Nc1cccc(C(=O)NC(C)c2ccc(-n3ccnc3)cc2)c1 (centres undefined),11.3%,?,44.7µM*,-14.0%,7.3%
O=C(Cn1nc(-c2ccco2)ccc1=O)Nc1ccc(Br)cc1,?,?,25.1µM*,-27.2%,50.1µM*
Cc1c(NC(=O)COC(=O)c2c3c(nc4ccccc24)CCCC3)c(=O)n(-c2ccccc2)n1C,44.3%,9.0%,23.8%[59 µM],-6.5%,12.4%
CCn1c(-c2csc(-c3ccc(Cl)cc3)n2)n[nH]c1=S,49.5%,6.2%,?,-3.2%,8.7%
COc1ccc(Br)cc1/C=N/Nc1cccc(C(=O)O)c1,5.2%,-27.2%,10µM*,-26.4%,6.6%
O=C(CNC(=O)c1ccc(Br)o1)Nc1cccc(S(=O)(=O)N2CCOCC2)c1,-3.1%,-1.1%,50.1µM*,-22.8%,.
Cc1c(C(=O)O)cccc1-c1ccc(/C=N/n2cnnc2)o1,-5.6%,79.4µM*,35.5µM*,89.1µM*,5.6%
CC(=O)Nc1ccc(NC(=O)c2nc(S(=O)(=O)Cc3ccccc3)ncc2Cl)cc1,46.6%,-29.8%,-11.6%[0.501 µM],0.4%,-25.9%
Cc1onc(-c2ccccc2)c1C(=O)N1CCCC1,31.8%,50.1µM*,55.2%,-17.3%,14.1%
Cc1cc(C)cc(NC(=O)CSc2nc3sc4c(c3c(=O)[nH]2)CCCC4)c1,42.2%,-4.8%,5.9%[59 µM],-15.2%,.
COc1ccc(OC)c(C2/C(=C(/O)c3ccc(C)cc3)C(=O)C(=O)N2Cc2ccco2)c1 (centres undefined),23.4%,-38.2%,?,-1.8%,3.0%
O=C1[C@@H]2Cc3c([nH]c4ccccc34)[C@@H](c3ccccc3)N2C(=O)[C@@H]2Cc3c([nH]c4ccccc34)[C@@H](c3ccccc3)N12,.,?,14.1µM*,.,?
COc1ccc(C(=O)NCC(c2ccc3c(c2)OCO3)N2CCN(C)CC2)cc1 (centres undefined),29.2%[57 µM],0.7%,-4.2%[59 µM],1.6%,.
COc1ccccc1C(=O)Nc1nc(-c2cccs2)c(NC(C)=O)s1,24.3%,-8.5%,?,-4.7%,-18.2%
O=C(CCN1C(=O)/C(=C/c2ccc(F)cc2)SC1=S)N[C@@H](CO)Cc1ccccc1,34.9%,-23.5%,6.9%,7.8%,4.3%
COc1cccc(CNc2ccc(F)c(Cl)c2)c1O,19.2%,-2.5%,10.5%,?,18.5%
CCOC(=O)c1cnc2ccccc2c1NCc1ccco1,40.1%,-0.2%,1.4%,-3.7%,44.7µM*
COc1cc(C#N)ccc1OC(=O)c1cccc(S(=O)(=O)N2CCN(C)CC2)c1,17.7%,10.9%,50.1µM*,-6.2%,.
O=C1[C@@H]2CSCN2C(=O)CN1Cc1cccc(C(F)(F)F)c1,12.7%,-1.7%,1.2%,-3.5%,19.7%
COCc1cc(C)n(CC(=O)N/N=C/c2ccc(-c3ccc(Cl)c(C(=O)O)c3)o2)c(=O)c1C#N,13.1%,?,-40.4%[59 µM],?,?
Cc1ccc(N(CCC#N)C(=O)COC(=O)C2CCN(S(=O)(=O)c3ccc(C)c(C)c3)CC2)cc1,33.7%,-32.3%,44.7µM*,-2.7%,.
CCOC(=O)c1c(N)sn(-c2ccccc2C)c1=S,-71.5%,?,5.62µM*,56.2µM*,17.8µM*
CC(C)(C)n1cnc2cc(NC(=O)c3ccccc3)ccc21,26.5%,-4.3%,-4.2%,-16.3%,15.1%
COc1ccc(C(=O)/C=C/c2ccc(OC)cc2OC)c(O)c1,-19.5%,?,?,17.8µM*,?

# Bioassay records deposited in PubChem BioAssay by National Center for Advancing Translational Sciences (NCATS).
